FEN1 inh: qHTS Assay for the Inhibitors of Human Flap endonuclease 1 (FEN1); actives 0.35% (n = 390,000); P39748; Recombinant FEN1 flap cleavage, fluorescence, 15 min; Potency, µM (highest dose often 114 µM), most hits filed as inhibitors; note: nearly all actives have a fitted effect of over 65% in size
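Compounds are tested as a concentration series against 10 nM FEN1; after a 15 min room-temperature preincubation, 50 nM substrate starts cleavage, with plate reads at 0 and 15 min. Normalized responses are fitted by a Hill equation.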
POLB inh: qHTS Assay for Inhibitors of DNA Polymerase Beta; P06746; Pol beta primer extension/strand displacement, fluorescence kinetic; Potency, µM (titrated, usually from 114 µM), actives largely listed as inhibitors; actives 1.3% (n = 340,000)
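Values derive from four-parameter Hill fits of normalized kinetic data: reads at 0 and 10 min following addition of 50 nM substrate to 10 nM Pol beta preincubated 15 min with compound.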
POLK inh: qHTS for Inhibitors of Polymerase Kappa; DNA polymerase kappa (Homo sapiens), Q9UBT6; purified Pol kappa, fluorescent DNA synthesis assay, 10 min; Potency, µM (doses to about 107 µM), hits mostly inhibitors; actives 0.53% (n = 400,000); AID 588579, 2011
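10 nM Pol kappa was preincubated with compounds for 15 min at room temperature. Reaction started with 50 nM (final) substrate. Fluorescence read kinetically at 0 and 10 min.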
POLH inh: qHTS for Inhibitors of Polymerase Eta | actives 1.2% (n = 390,000) | Potency, µM (series often up to 114 µM), hits mostly inhibitors | recombinant Pol eta, fluorescent DNA replication assay
Target sequence (Q9Y253 whole entry, looked up): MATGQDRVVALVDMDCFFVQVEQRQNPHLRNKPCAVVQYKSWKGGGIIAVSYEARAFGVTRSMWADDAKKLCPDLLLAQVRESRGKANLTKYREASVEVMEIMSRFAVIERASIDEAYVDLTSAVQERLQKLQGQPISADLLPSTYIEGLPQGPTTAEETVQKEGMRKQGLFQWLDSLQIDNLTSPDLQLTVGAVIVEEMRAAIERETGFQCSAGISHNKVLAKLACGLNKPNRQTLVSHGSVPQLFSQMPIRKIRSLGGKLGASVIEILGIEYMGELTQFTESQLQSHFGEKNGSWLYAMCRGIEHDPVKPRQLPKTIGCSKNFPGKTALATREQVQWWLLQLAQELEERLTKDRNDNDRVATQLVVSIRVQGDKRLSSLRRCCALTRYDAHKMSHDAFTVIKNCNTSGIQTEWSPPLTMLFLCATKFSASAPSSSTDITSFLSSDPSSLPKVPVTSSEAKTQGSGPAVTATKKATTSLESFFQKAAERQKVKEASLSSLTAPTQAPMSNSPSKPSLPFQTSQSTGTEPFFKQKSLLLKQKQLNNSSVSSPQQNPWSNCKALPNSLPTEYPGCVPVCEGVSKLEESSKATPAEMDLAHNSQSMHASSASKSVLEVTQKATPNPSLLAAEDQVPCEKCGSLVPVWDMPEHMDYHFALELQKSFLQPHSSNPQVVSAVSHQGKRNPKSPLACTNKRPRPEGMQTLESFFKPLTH
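Pol eta at 10 nM preincubated with compounds 15 min at room temperature; reaction started with fluorescent substrate (50 nM final) and read kinetically at 0 and 10 min.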
POLI inh: qHTS for Inhibitors of Polymerase Iota. AID 588590, 2011. actives 1% (n = 390,000). DNA polymerase iota (Homo sapiens), Q9UNA4. Potency, µM (series often up to 115 µM), actives largely listed as inhibitors. Pol iota fluorescent replication assay, 10 min
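Pol iota at 10 nM preincubated 15 min with compounds at room temperature; reaction started with fluorescent substrate, 50 nM final. Fluorescence read kinetically at 0 and 10 min; buffer-only wells as negative control.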
WRN inhibitor: qHTS for Inhibitors of WRN Helicase; WRN helicase unwinding, fluorescent forked duplex, kinetic; Bifunctional 3'-5' exonuclease/ATP-dependent helicase WRN (Homo sapiens), Q14191; Potency, µM (series often up to 114 µM), usual class: inhibitors; actives 0.46% (n = 360,000); note: nearly all actives have a fitted effect of over 55% in size
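Kinetic fluorescence helicase assay: unwinding of a quenched forked DNA duplex (100 nM final) with 2 mM ATP final raises red fluorescence (525/598 nm). Compounds sat 15 min at room temperature with 20 nM WRN beforehand.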
Hits are given with their value; - = inactive; ? = inconclusive; . = no result given; ! = not active in a repeat; [ ] = dose if it differs, or a comment. In the library only some 2.4% were active in any assay of this set; here they are far more common. Calls come from the whole dose curve; as a rule, active = well fitted curve in the direction sought with a large enough effect; inconclusive = small, poorly fitted or top-dose-only effect, or another doubt; inactive = no such curve, though single readings can be large; an effect the other way counts as inactive or inconclusive.

SMILES	FEN1 inh	POLB inh	POLK inh	POLH inh	POLI inh	WRN inhibitor
C=C1NN(Cc2ccccc2)C(=O)N1c1ccc(OCc2ccccc2)cc1	-	.	-	.	-	.
COc1ccc(CC(=O)NNS(=O)(=O)c2cccc([N+](=O)[O-])c2)cc1OC	-	-	-	-	-	-
CC(Oc1ccc(O)cc1)(P(=O)(O)O)P(=O)(O)O	.	.	12.6µM	.	.	.
Cc1ccc(-c2nc3ccccc3[nH]2)cc1NC(=O)COc1cccc(C)c1C	-	-	-	-	89µM	.
CC1=NN(c2nc(-c3ccc(Cl)cc3)cs2)C(=O)C1	?	35µM	50µM	45µM	?	?
COC(=O)c1ccn(CC(=O)NC2CCCCC2)n1	-	40µM	-	?	-	-
Cc1ccn2c(=O)nc(SCC(=O)Nc3ccc4c(c3)OCCO4)nc2c1	-	.	-	?	56µM	-[11.6 µM]
CCOC(=O)c1c(C)[nH]c(C(=O)OC(C(=O)N(C)C)c2ccccc2)c1C (stereo not given)	-	.	-	.	-	.
CCCN1CCC(=O)N(C(CSc2ccc(Br)cc2)c2ccccc2)CC1 (stereo not given)	-	.	-	.	-	.
CCS(=O)(=O)C1=NSC2=NC(=O)/C(=C\c3ccc(OC(=O)c4ccco4)cc3)C(=N)N21	-	-	-	79.4µM	?	-
Cc1ccc2ccccc2[n+]1CCCCI	-	.	?	.	-	.
O=C(CC1Nc2cccc3cccc(c23)NC1=O)Nc1ccccc1 (stereo not given)	-	-	-	-	-	-
CCCC1=C/C(=C/c2ccc(-c3ccccc3OC)o2)C(=O)O1	-	?	-	25µM	?	-
CCCCCN(CCCCC)c1ccc(/C=C/c2ccnc3ccccc23)cc1	-	.	-	.	-	.
CC(C)(C)c1nnc(N/N=C/c2cc(Br)ccc2O)n(N)c1=O	-	-	-	-	-	-
O=C(N/N=C\C=C\c1ccc([N+](=O)[O-])o1)c1cccs1	-	32µM	79µM	50µM	5µM	-[11.6 µM]
COc1ccc(-c2nn(-c3ccccc3)cc2C(=O)Nc2cccc(C(=O)O)c2)cc1[N+](=O)[O-]	?	35.5µM	-	-	-	?
COCCN(CCOC)Cc1c(O)ccc2c1O/C(=C\c1ccco1)C2=O	-	10µM	?	?	?	-[11.6 µM]
CCN1CCN(c2ncc3c(n2)CCN(CC(C)C)C3)CC1	-	-	-	-	-	.
O=C(O)CCCNc1cc(N2CCC3(CC2)OCCO3)c2noc3c2c1C(=O)c1ccccc1-3	.	11µM	.	.	.	.
CC(=O)c1ccc2c(c1)C1C=CCC1C(c1ccncc1)N2 (stereo not given)	-	?	-	?	31.6µM	-
C=CCOc1ccc(/C=C2\SC(=S)N(N3CCOCC3)C2=O)cc1	-	-	-	-	-	-
O=C(O)c1ccc(N=C2SCC(=O)N2Cc2ccccc2)cc1	-	-	-	-	-	-
O=C1NC(=Nc2ccccc2)S/C1=C\c1ccccc1	-	-	-	-	-	-
O=C(NNC(=O)c1cc2cc3ccccc3nc2s1)c1cccc(C(F)(F)F)c1	-	22µM	?	?	?	-
COc1ccc(C)cc1NC(=O)CSc1ccc(-c2ccco2)nn1	-	-	?	?	32µM	-[11.6 µM]
Cc1ccc(-c2csc(NC(=O)c3ccc([N+](=O)[O-])o3)n2)cc1	-	-	-	79µM	-	-
CCOC(=O)CNS(=O)(=O)c1cc(-c2nnc(Nc3cccc(O)c3)c3ccccc23)ccc1C	?	-	?	-	89µM	.

From PubChem
